Out of some 310,000 compounds screened, about 14,000 (4.5%) showed an effect of 50% or more. Effects have a minus sign here. What follows is part of a selection rich in strong results, with near analogues and random picks from the rest.
Target: human ether-à-go-go-related gene (hERG) potassium channel (human, UniProt Q12809)
Assay: primary screen, population patch clamp on CHO cells stably expressing hERG; higher = less effect of the substance
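Also: peak tail current of the secondary pulse compared with the same well before compound.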

Sequence of human ether-à-go-go-related gene (hERG) potassium channel (Q12809 whole entry, looked up): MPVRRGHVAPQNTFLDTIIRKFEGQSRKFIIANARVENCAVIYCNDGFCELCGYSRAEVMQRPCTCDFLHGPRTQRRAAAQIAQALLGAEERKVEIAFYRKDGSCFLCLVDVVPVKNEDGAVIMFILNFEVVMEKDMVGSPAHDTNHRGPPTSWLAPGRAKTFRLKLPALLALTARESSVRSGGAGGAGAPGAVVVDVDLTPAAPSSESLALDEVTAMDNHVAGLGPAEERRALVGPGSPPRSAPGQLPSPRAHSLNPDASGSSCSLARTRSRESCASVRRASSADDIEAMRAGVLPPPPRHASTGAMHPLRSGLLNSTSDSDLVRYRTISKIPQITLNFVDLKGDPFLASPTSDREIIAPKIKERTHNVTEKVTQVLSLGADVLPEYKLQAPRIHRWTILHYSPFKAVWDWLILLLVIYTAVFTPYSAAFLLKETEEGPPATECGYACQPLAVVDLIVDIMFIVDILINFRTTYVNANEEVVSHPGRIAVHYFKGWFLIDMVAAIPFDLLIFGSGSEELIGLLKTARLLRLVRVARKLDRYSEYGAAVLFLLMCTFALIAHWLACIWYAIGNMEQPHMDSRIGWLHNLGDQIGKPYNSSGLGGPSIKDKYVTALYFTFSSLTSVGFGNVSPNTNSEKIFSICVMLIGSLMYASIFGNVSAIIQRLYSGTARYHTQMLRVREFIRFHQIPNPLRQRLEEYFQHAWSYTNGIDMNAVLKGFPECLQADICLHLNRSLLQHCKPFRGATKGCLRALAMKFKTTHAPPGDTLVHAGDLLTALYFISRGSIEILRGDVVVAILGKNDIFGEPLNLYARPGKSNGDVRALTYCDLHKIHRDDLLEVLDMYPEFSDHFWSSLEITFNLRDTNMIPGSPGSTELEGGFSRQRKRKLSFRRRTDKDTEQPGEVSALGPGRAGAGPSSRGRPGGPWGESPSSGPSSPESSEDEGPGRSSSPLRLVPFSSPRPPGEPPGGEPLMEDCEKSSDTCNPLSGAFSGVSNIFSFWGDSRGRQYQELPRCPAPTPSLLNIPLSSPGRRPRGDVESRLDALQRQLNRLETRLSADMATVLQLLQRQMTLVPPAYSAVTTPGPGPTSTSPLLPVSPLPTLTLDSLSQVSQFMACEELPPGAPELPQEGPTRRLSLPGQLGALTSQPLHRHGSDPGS

Going from Cc1ccc(NC(=O)/C(=C/c2cccs2)NC(=O)c2ccco2)c(C)c1 to O=C(N/C(=C/c1ccco1)C(=O)N1CCCC1)c1cccs1, the “hERG current change (%, negative = inhibition) at 10uM” value rises from -9.56% to -0.326%.

Going from CCCC(=O)NNC(=O)Nc1ccccc1 to O=C(CCN1CCOCC1)Nc1ccc(Br)cc1C(=O)c1ccccc1, the “hERG current change (%, negative = inhibition) at 10uM” value falls from 19.8% to -19.6%.

Going from O=c1[nH]c(CSc2nc3ccccc3[nH]2)nc2c1cnn2-c1ccccc1 to O=C(OCC#CCSc1nnc(-c2cccc3ccccc23)o1)c1ccco1, the “hERG current change (%, negative = inhibition) at 10uM” value rises from -17.6% to -2.9%.

Going from COc1ccc(CC(=O)Nc2cc(C)on2)cc1OC to COc1ccc(CCNC(=O)C(=O)NCc2cccs2)cc1OC, the “hERG current change (%, negative = inhibition) at 10uM” value rises from 2.2% to 8.95%.

Going from CC(=O)Nc1ccc(S(=O)(=O)Nc2nc3ccccc3nc2Nc2cccc(S(N)(=O)=O)c2)cc1 to COc1ccc(S(=O)(=O)Cc2ccc(C(=O)NCCc3ccc(S(N)(=O)=O)cc3)o2)cc1, the “hERG current change (%, negative = inhibition) at 10uM” value falls from 10.3% to 10.1%.

Going from CCOc1ccc2oc(-c3ccccc3)c(C(=O)N3CCN(C)CC3)c2c1 to O=C(CN1CCOCC1)Nc1ccc(Br)cc1C(=O)c1ccccc1, the “hERG current change (%, negative = inhibition) at 10uM” value falls from -9.67% to -32.4%.

First: O=C(Nc1ccccc1N1CCCCC1)c1cc(S(=O)(=O)N2CCOCC2)ccc1Cl
Second: O=C(Nc1ccccc1N1CCCC1)c1cc(S(=O)(=O)N2CCOCC2)ccc1Cl
The “hERG current change (%, negative = inhibition) at 10uM” value of the first is higher: -4.01% for the first, -34.5% for the second.

First: CS(=O)(=O)c1ccc(Cl)c(NC(=O)c2cc(S(=O)(=O)N3CCOCC3)ccc2N2CCCC2)c1
Second: O=C(O)C(=O)O.O=S(=O)(c1ccc(F)cc1)N1CCC(N2CCCCCC2)CC1
The “hERG current change (%, negative = inhibition) at 10uM” value of the first is lower: -81.3% for the first, -26.3% for the second.

Compared with Cc1nc(CC(=O)NNS(=O)(=O)c2ccc(F)c(Cl)c2)cs1, Fc1ccc(NCc2ccccc2F)cc1Cl is lower in “hERG current change (%, negative = inhibition) at 10uM” value: 20% for the first, -139% for the second.

Compared with O=C(COC(=O)C1CCCN1C(=O)c1cccs1)Nc1ccc2c(c1)OCO2 (stereo not shown), CSc1cccc(NC(=O)COC(=O)C2CCN(S(=O)(=O)c3ccccc3)CC2)c1 is higher in “hERG current change (%, negative = inhibition) at 10uM” value: -11.9% for the first, 4.09% for the second.

Going from Cc1ccc(C)c(S(=O)(=O)Nc2cc(SCC(=O)O)c(O)c3ccccc23)c1 to Cc1ccc(NC(=O)C(C)N2CCOCC2)c(C(=O)c2ccccc2)c1 (stereo not shown), the “hERG current change (%, negative = inhibition) at 10uM” value falls from 5.34% to -26.9%.

Compared with CCOc1ccc(Cc2c(C)[nH]c3ccc(C(=O)O)cc3c2=S)cc1, CCOc1ccc2nc(COC(=O)c3cccs3)c(C(=O)c3ccccc3)[n+]([O-])c2c1 is higher in “hERG current change (%, negative = inhibition) at 10uM” value: -9.2% for the first, 6.46% for the second.

First: COc1ccc([N+](=O)[O-])cc1N(CC(O)CN1CCCCC1)S(=O)(=O)c1ccc(C)cc1 (stereo not shown)
Second: COc1ccc([N+](=O)[O-])cc1N(CC(O)CN1CCCC1)S(=O)(=O)c1ccc(C)cc1 (stereo not shown)
The “hERG current change (%, negative = inhibition) at 10uM” value of the first is lower: -42.7% for the first, -2.85% for the second.

First: Cc1ccc(S(=O)(=O)N(CC(O)CN2CCCCC2)c2cccc([N+](=O)[O-])c2)cc1 (stereo not shown)
Second: O=[N+]([O-])c1cccc(N(CC(O)CN2CCCCC2)S(=O)(=O)c2ccccc2)c1 (stereo not shown)
The “hERG current change (%, negative = inhibition) at 10uM” value of the first is lower: -78.8% for the first, -43.8% for the second.

Compared with Cc1cc(C)n(CC(O)CN(c2cccc([N+](=O)[O-])c2)S(=O)(=O)c2ccccc2)n1 (stereo not shown), O=[N+]([O-])c1cccc(N(CC(O)CN2CCCC2)S(=O)(=O)c2ccccc2)c1 (stereo not shown) is lower in “hERG current change (%, negative = inhibition) at 10uM” value: 7.08% for the first, -62.4% for the second.

Compared with Cc1cc(C)c2nc(SCC#N)cc(C)c2c1, N#Cc1c(C(F)(F)F)cc(-c2ccc(Cl)c(Cl)c2)nc1SCCN1CCOCC1 is lower in “hERG current change (%, negative = inhibition) at 10uM” value: 13.5% for the first, 6.62% for the second.

First: CCN=C(Nc1ccc(Cl)cc1)c1cccnc1
Second: Fc1ccccc1CNc1ccc(Cl)cc1
The “hERG current change (%, negative = inhibition) at 10uM” value of the first is higher: -2.16% for the first, -8.14% for the second.

Compared with CC(C)(C)OC(=O)N1CCOCCOCCN(C(=O)OC(C)(C)C)CCOCCOCC1, Cc1oc(-c2ccc(Cl)cc2)nc1CN1CCCC(C(=O)NCCCN2CCOCC2)C1 (stereo not shown) is lower in “hERG current change (%, negative = inhibition) at 10uM” value: 7% for the first, -19.4% for the second.

First: Cc1oc(-c2ccc(Cl)cc2)nc1CN1CCCC(C(=O)NC2CC2)C1 (stereo not shown)
Second: COc1ccc(-c2nc(CN3CCCC(C(=O)NC4CCCC4)C3)c(C)o2)cc1 (stereo not shown)
The “hERG current change (%, negative = inhibition) at 10uM” value of the first is lower: -81.3% for the first, -64.4% for the second.

Going from COc1ccc(-c2nc(CS(=O)CC(=O)NC3CCCC3)c(C)o2)cc1 (stereo not shown) to Cc1oc(-c2ccc(Cl)cc2)nc1CS(=O)CC(=O)NC1CC1 (stereo not shown), the “hERG current change (%, negative = inhibition) at 10uM” value rises from -16.4% to 8.75%.

Compared with COc1ccc(-c2nc(CN3CCC(C(=O)NC4CCCC4)CC3)c(C)o2)cc1OC, COc1ccc(C(C(=O)NC2CCCCC2)N(C(=O)c2ccco2)c2ccccc2C(C)=O)cc1OC (stereo not shown) is higher in “hERG current change (%, negative = inhibition) at 10uM” value: -36.4% for the first, 9.15% for the second.

First: CC1CCN(c2nc(N3CCCCC3)nc(N3CCCCC3)n2)CC1
Second: COC(=O)c1cc(C(=O)OCC(=O)NC2CCCCCCC2)cc([N+](=O)[O-])c1
The “hERG current change (%, negative = inhibition) at 10uM” value of the first is higher: 9.57% for the first, -7.58% for the second.

Going from CC(C)(C)C(=O)OCc1nc(-c2ccc(Cl)cc2)cs1 to CN(CCOc1ccc(Cl)cc1)Cc1cccc(S(=O)(=O)N(C)C)c1, the “hERG current change (%, negative = inhibition) at 10uM” value falls from 7.41% to -56.5%.

Going from COc1ccc(CNC(=O)CCc2nc3cc(S(=O)(=O)N(C)C)ccc3n2C)cc1OC to Cc1ccc(S(=O)(=O)N(C)C)cc1NC(=O)C(C)N(C)CCOc1ccc(Cl)cc1 (stereo not shown), the “hERG current change (%, negative = inhibition) at 10uM” value falls from 14.3% to -26.7%.

First: N#C/C(=C\N1CCCCC1)S(=O)(=O)c1ccc(Cl)cc1
Second: O=C(NCCc1ccccc1)c1ccc(S(=O)(=O)N2CCCC2)cc1
The “hERG current change (%, negative = inhibition) at 10uM” value of the first is higher: 15.6% for the first, -5.37% for the second.

First: Cc1ccc(-n2cnnn2)cc1Cl
Second: Fc1ccccc1CNc1ccc(Cl)c(Cl)c1
The “hERG current change (%, negative = inhibition) at 10uM” value of the first is lower: -18.8% for the first, 9.9% for the second.

Compared with C/C(=N\NC(=O)CNC(=O)c1cccs1)c1ccc(Cl)c(Cl)c1, O=C(CNC(=O)OCc1ccccc1)Nc1ccc(Br)cc1C(=O)c1ccccc1Cl is lower in “hERG current change (%, negative = inhibition) at 10uM” value: -2.25% for the first, -40.5% for the second.

First: CC(NC(=O)CSC1=NCCS1)c1ccccc1 (stereo not shown)
Second: O=C(O)CN1CCc2ccccc2C1
The “hERG current change (%, negative = inhibition) at 10uM” value of the first is lower: 14.3% for the first, 21.3% for the second.

Going from Clc1nc2sccn2c1/C=N/n1cnc2ccccc21 to Cc1cccc(N2CCN(C(=O)Cn3nc(C)n4cccc4c3=O)CC2C)c1 (stereo not shown), the “hERG current change (%, negative = inhibition) at 10uM” value rises from -10% to 1.19%.

Going from CC(C(=O)Nc1ccc(Br)cc1C(=O)c1ccccc1)N1CCOCC1 (stereo not shown) to CC(C(=O)Nc1ccc(Br)cc1C(=O)c1ccccc1)N1CCCCC1 (stereo not shown), the “hERG current change (%, negative = inhibition) at 10uM” value rises from -58.6% to -24.8%.

Going from O=C(CN1CCCCC1)NCC(=O)Nc1ccc(Br)cc1C(=O)c1ccccc1 to O=C(CCN1CCCCC1)NCC(=O)Nc1ccc(Br)cc1C(=O)c1ccccc1, the “hERG current change (%, negative = inhibition) at 10uM” value rises from -79.1% to -77.6%.

First: O=C(CCN1CCOCC1)NCC(=O)Nc1ccc(Br)cc1C(=O)c1ccccc1
Second: O=C(CN1CCOCC1)NCC(=O)Nc1ccc(Br)cc1C(=O)c1ccccc1
The “hERG current change (%, negative = inhibition) at 10uM” value of the first is lower: -49.5% for the first, -37.1% for the second.

Going from O=C(CNC(=O)OCc1ccccc1)Nc1ccc(Br)cc1C(=O)c1ccccc1 to O=C(CNC(=O)OCc1ccccc1)NCC(=O)Nc1ccc(Br)cc1C(=O)c1ccccc1, the “hERG current change (%, negative = inhibition) at 10uM” value falls from -15.1% to -56%.

First: Cc1csc(NC(=O)c2ccc(C)s2)n1
Second: Cc1cc(C(=O)N/N=C/c2c[nH]c3ccccc23)c(C)o1
The “hERG current change (%, negative = inhibition) at 10uM” value of the first is higher: 6.99% for the first, -27.4% for the second.

First: CN1CCC(OC(=O)c2cc3cc(Cl)cc(Cl)c3oc2=O)CC1
Second: COCCN1Cc2cccc(C(=O)Nc3cccnc3)c2C1=O
The “hERG current change (%, negative = inhibition) at 10uM” value of the first is higher: -17.8% for the first, -32.6% for the second.

First: O=C1N/C(=C\c2ccc(O)cc2)C(=O)c2ccccc21
Second: COc1ccc(S(=O)(=O)Cc2ccc(C(=O)NCc3ccccc3)o2)cc1
The “hERG current change (%, negative = inhibition) at 10uM” value of the first is higher: -1.53% for the first, -14.3% for the second.

First: COc1ccc(Nc2ccc(Nc3ccc(OC)cc3)nn2)cc1
Second: COc1ccc(OCCN(C)Cc2ccccc2)cc1
The “hERG current change (%, negative = inhibition) at 10uM” value of the first is higher: 18.6% for the first, -41.9% for the second.

First: O=C(O)CCCCCCCCc1cn(Cc2ccc(C(=O)c3ccccc3)cc2)nn1
Second: CCCCN(CCCNC(=O)c1ccc(CS(=O)(=O)c2ccc(OC)cc2)o1)Cc1ccccc1
The “hERG current change (%, negative = inhibition) at 10uM” value of the first is higher: 19.5% for the first, -67.4% for the second.

First: Cc1cccc(C)c1OCC(=O)N/N=C/c1cc2c(cc1[N+](=O)[O-])OCO2
Second: CCC(CC)C(=O)Nc1cc([N+](=O)[O-])ccc1F
The “hERG current change (%, negative = inhibition) at 10uM” value of the first is lower: -4.6% for the first, -2.25% for the second.

Compared with CCOC(=O)C1(Cc2ccccc2C)CCCN(C(=O)CCc2c(C)noc2C)C1 (stereo not shown), CCN(CC)CCCNC(=O)c1ccc(CS(=O)(=O)c2ccccc2OC)o1 is higher in “hERG current change (%, negative = inhibition) at 10uM” value: -29.3% for the first, 16.3% for the second.

Compared with COCCCNC(=O)c1ccc(CS(=O)(=O)c2ccc(OC)cc2)o1, CCCCNC(=O)c1ccc(CS(=O)(=O)c2ccc(OC)cc2)o1 is lower in “hERG current change (%, negative = inhibition) at 10uM” value: 5.86% for the first, -7% for the second.

Going from CCCCSCCCNC(=O)c1ccc(CS(=O)(=O)c2ccc(OC)cc2)o1 to COc1ccc(S(=O)(=O)Cc2ccc(C(=O)NCC(OC)OC)o2)cc1, the “hERG current change (%, negative = inhibition) at 10uM” value rises from -59.6% to 17.4%.

In the case of COc1ccc(S(=O)(=O)Cc2ccc(C(=O)NCCCN(C)c3ccccc3)o2)cc1, the “hERG current change (%, negative = inhibition) at 10uM” value is reported as -59.4%.

Reference: article PMC4336329 (PLoS ONE, 2015)
